# Test results published in ChEMBL document CHEMBL3988442, “University of Dundee, Small-Polar-MMV Screening Library” (2021).
# Out of some 69,000 compounds screened, about 1,000 (1.4%) showed an effect of 50% or more. Shown is part of a subset that was picked to be rich in strong results.
# System: Leishmania donovani
# Assay: Leishmania intramacrophage assay
# Type: functional, organism-based
# Set-up: scale not given: in the data most compounds retested in dose-response had high values
smiles,measurement,setting,value
Cc1ccsc1CNCCCOc1ccccn1,Percent Effect,"30.3 µM, […]",-17.78%
CN1CCN(c2nsc(-c3cccnc3)c2C#N)CC1,Percent Effect,"30.3 µM, […]",11.24%
Cc1ccccc1CC(=O)N(C)C1CCCC1,Percent Effect,"30 µM, 30.03 µM",-4.753%
Cc1nc(CN2CCCC2c2[nH]ncc2C(=O)N(C)C)cs1 (configuration not stated),Percent Effect,"30.3 µM, […]",17.56%
Cc1nc(CN2CCc3ncnc(-c4ccccc4)c3CC2)cs1.O=C(O)C(F)(F)F,Percent Effect,"30.3 µM, […]",41.98%
O=C(CCc1ccco1)NS(=O)(=O)N1CCOc2ccccc21,Percent Effect,"30.3 µM, […]",39.68%
Cc1ccccc1OCC1CCCN(C(=O)CN(C)C2CCNCC2)C1 (configuration not stated),Percent Effect,"30.3 µM, […]",83.48%
CCS(=O)(=O)N1C[C@@H](c2ccccc2)[C@@]2(CCNC2=O)C1,Percent Effect,"30.3 µM, […]",42.69%
O=C(O)C(F)(F)F.O=C(c1ccno1)N1CCO[C@@H]2CC(COCc3ccccn3)C[C@H]21 (some centres not stated),Percent Effect,"30.3 µM, […]",6.888%
Cc1ccc(C2CCCN2S(=O)(=O)N(C)Cc2cnn(C)c2)o1 (configuration not stated),Percent Effect,"30.3 µM, […]",-0.6676%
CSc1cccc(NC(=O)CCC(=O)Nc2nccs2)c1,Percent Effect,"30.3 µM, […]",36.02%
COc1ccccc1Nc1nc2c(C)nn(C)c2c(=O)n1C,Percent Effect,"30.3 µM, […]",-67.83%
N#Cc1c(Cl)nsc1NCC1(c2ccccc2)CCC1,Percent Effect,"30.3 µM, […]",91.2%
Cc1cc(C)cc(OCn2ccc(C(=O)O)n2)c1,Percent Effect,"30.3 µM, […]",36.81%
CN1CCC(c2nnc3ccc(C(=O)N4CCCCC4)cn23)C1.O=C(O)C(F)(F)F (configuration not stated),Percent Effect,"30.3 µM, […]",20.31%
Cc1c(-c2cc(C(F)(F)F)nc(N3CCC(N)CC3)n2)cnn1C,Percent Effect,"30.3 µM, […]",81.41%
O=C(NCCNc1ncccn1)N1CCCC1c1ccc(F)cc1 (configuration not stated),Percent Effect,"30.3 µM, […]",15.04%
CO[C@H]1CN(C(=O)c2ccc(-c3ccccc3)[nH]2)CC[C@H]1N,Percent Effect,"30.3 µM, […]",45.29%
Cc1nc(C2CCN(C(=O)c3cc(C4CC4)[nH]n3)CC2)no1,Percent Effect,"30.3 µM, […]",23.74%
COc1ccc(N(c2ccccc2)c2ccc(C(=O)O)s2)cc1,Percent Effect,"30.3 µM, […]",6.692%
Cc1nc(COC(=O)c2cccnc2C)no1,Percent Effect,"30.3 µM, […]",42.97%
NC(=O)C1CCN(S(=O)(=O)c2cnn(-c3ccccc3)c2)C1 (configuration not stated),Percent Effect,"30.3 µM, […]",30.89%
Cc1nc(-c2cncnc2C2CCCNC2)no1.Cl.Cl (configuration not stated),Percent Effect,"30.3 µM, […]",9.405%
COc1ccc2c(ccn2CCC(=O)O)c1,Percent Effect,"30 µM, 30.03 µM",9.834%
COCCNC(=O)c1c(-n2cnnn2)sc2c1CCCC2,Percent Effect,"30.3 µM, […]",53.45%
Nc1nc(CCCNC(=O)c2ccc(C3CCCNC3)cc2)cs1 (configuration not stated),Percent Effect,"30.3 µM, […]",19.48%
CO[C@H]1[C@@H]2CC[C@H]1CN(c1nc(C)nc3sccc13)C2,Percent Effect,"30.3 µM, […]",56.76%
C[C@@H]1CN(Cc2nc(Cc3ccccc3F)no2)C[C@H](C)O1,Percent Effect,"30.3 µM, […]",14.95%
Cc1ncccc1Oc1cncc(C2CCCN2Cc2cncn2C)n1 (configuration not stated),Percent Effect,"30.3 µM, […]",19.44%
Cn1cncc1CN1CCCC1c1cncc(Oc2ccc(Cl)cc2)n1 (configuration not stated),Percent Effect,"30.3 µM, […]",60.52%
O=C(N1CCOCC1)N1CCc2ncnc(NC3CCC3)c2CC1.O=C(O)C(F)(F)F,Percent Effect,"30.3 µM, […]",14.85%
CCc1nccn1CCNC1CCN(c2nc3ccc(Cl)cc3s2)CC1,Percent Effect,"30.3 µM, […]",98.8%
COC(=O)N1CCCC(C(=O)Nc2nc(C)c(SC)s2)C1 (configuration not stated),Percent Effect,"30.3 µM, […]",9.664%
Cc1n[nH]c(SCCNC2CCN(c3nc4ccccc4s3)CC2)n1,Percent Effect,"30.3 µM, […]",6.253%
CCN(CC)C(=O)c1nnn(Cc2ccccc2)c1OC,Percent Effect,"30 µM, 30.03 µM",-25.11%
Cl.c1cc(NCc2ccncc2)nc(C2CCCNC2)c1 (configuration not stated),Percent Effect,"30.3 µM, […]",20.7%
Cc1ccc2c(ccn2CC(=O)NC[C@@H]2CCCN3CCCC[C@H]23)c1,Percent Effect,"30 µM, 30.03 µM",26.96%
Cc1c(C(=O)O)cnn1-c1ccc(-c2nc(C3CC3)no2)cn1,Percent Effect,"30.3 µM, […]",11.33%
CC(C)Cc1cc(NC(=O)c2cc(Cl)c[nH]2)n(C)n1,Percent Effect,30 µM,-56.19%
CC(=O)c1ccc(N2CCCC(CO)(Cc3ccccc3F)C2)nc1 (configuration not stated),Percent Effect,"30.3 µM, […]",13.31%
Nc1cc(N2CCCC(CO)(Cc3ccccc3F)C2)nc(N)n1 (configuration not stated),Percent Effect,"30.3 µM, […]",94.26%
N#Cc1cccc(N2CCCC(CO)(Cc3ccccc3F)C2)n1 (configuration not stated),Percent Effect,"30.3 µM, […]",29.41%
N#Cc1cccnc1N1CCCC(CO)(Cc2ccccc2F)C1 (configuration not stated),Percent Effect,"30.3 µM, […]",2.884%
OCC1(Cc2ccccc2F)CCCN(c2ccc3ccccc3n2)C1 (configuration not stated),Percent Effect,"30.3 µM, […]",23.98%
COc1cc(N2CCCC(CO)(Cc3ccccc3F)C2)ncn1 (configuration not stated),Percent Effect,"30.3 µM, […]",63.9%
CC(C)(C)c1cn2nc(N3CCC[C@@H]3CO)sc2n1,Percent Effect,"30 µM, 30.03 µM",20.83%
CN(C)C(=O)N1CCN(C(=O)c2ccc(Cl)c(Cl)c2)C(C)(C)C1,Percent Effect,"30.3 µM, […]",36.34%
CCc1nc(N2CCN(CCOC)CC2)c2cnn(C)c2n1,Percent Effect,"30.3 µM, […]",9.143%
CCNC(=O)CN(CC)C(=O)Cc1csc(C(C)C)n1,Percent Effect,"30.3 µM, […]",17.83%
Cc1ncccc1CNCC1COC2(CCCCC2)O1 (configuration not stated),Percent Effect,"30.3 µM, […]",19.04%
Cc1nc(NCCCn2cccn2)c2c(n1)c(C)nn2C,Percent Effect,"30.3 µM, […]",-31.03%
O=C(CNC(=O)c1cnc2ccccc2c1O)NCCCn1ccnc1,Percent Effect,"30.3 µM, […]",15.36%
CN(CCO)C[C@@H]1CN(C(=O)Cc2ccc3ccccc3c2)C[C@@H]1CO,Percent Effect,"30.3 µM, […]",-1.562%
Cc1ccccc1CN1C[C@@H](CN(C)CCO)[C@@H](CO)C1,Percent Effect,"30.3 µM, […]",5.953%
CN1CCN(C[C@@H]2CN(C3Cc4ccccc4C3)C[C@@H]2CO)CC1,Percent Effect,"30.3 µM, […]",4.168%
Cc1cc(F)ccc1N1CCC(N2C[C@@H](C)[C@@](C)(O)C2)CC1,Percent Effect,"30.3 µM, […]",44.3%
CN(CCO)C[C@@H]1CN(C(=O)c2c(F)cccc2Cl)C[C@@H]1CO,Percent Effect,"30 µM, 30.03 µM",27.13%
CN(C)C[C@@H]1CN(C(=O)c2cc(F)ccc2F)C[C@@H]1CO,Percent Effect,"30.3 µM, […]",22.29%
CN(C)C[C@@H]1CN(C(=O)Cc2ccccc2)C[C@@H]1CO,Percent Effect,"30.3 µM, […]",22.9%
CN(C)C[C@@H]1CN(C2CCN(c3ccccc3Cl)CC2)C[C@@H]1CO,Percent Effect,"30.3 µM, […]",52.98%
Cc1cc(F)ccc1N1CCC(N2C[C@@H](CN(C)C)[C@@H](CO)C2)CC1,Percent Effect,"30.3 µM, […]",95.44%
CN(CCO)C[C@@H]1CN(Cc2ccccc2C#N)C[C@@H]1CO,Percent Effect,"30.3 µM, […]",12.29%
CN(CCO)C[C@@H]1CN(C2CCN(c3ccccc3Cl)CC2)C[C@@H]1CO,Percent Effect,"30.3 µM, […]",89.6%
CN(CCO)C[C@@H]1CN(Cc2ccccc2-c2ccccc2)C[C@@H]1CO,Percent Effect,"30.3 µM, […]",83.9%
O=C(NCCSCc1ccco1)c1ccc(N2CCOCC2)cc1,Percent Effect,"30.3 µM, […]",-4.352%
CCc1nnc2n1CCN(C(=O)c1nc(-c3ccco3)sc1C)C2,Percent Effect,30 µM,1.353%
O=C(O)C(F)(F)F.O=C(c1ccoc1)N1C[C@@H]2OCCN(c3ncccn3)[C@@H]2C1,Percent Effect,"30.3 µM, […]",10.14%
CCc1nccn1-c1nccnc1C1CCCN(C(=O)COC)C1 (configuration not stated),Percent Effect,"30.3 µM, […]",11.67%
Cc1cc(=O)[nH]c(NCCNC(=O)C(c2ccc(F)cc2)N(C)C)n1 (configuration not stated),Percent Effect,"30 µM, 30.03 µM",-13%
OCC1(NCc2cnc(-c3cccs3)s2)CCOCC1,Percent Effect,"30.3 µM, […]",16.11%
O=C(C1CC=CC1)N1CCC2(CCC(=O)N2Cc2cccc(F)c2)CC1,Percent Effect,"30.3 µM, […]",15.71%
CCOc1ccc(Cl)c(C(=O)NC(Cc2ccccc2)C(N)=O)n1 (configuration not stated),Percent Effect,"30.3 µM, […]",6.553%
CN(C)S(=O)(=O)CCCOc1cccc(-n2ccnc2)c1,Percent Effect,"30.3 µM, […]",-0.5544%
CN(C)C[C@@H]1CN(C2CCN(c3ccc(Cl)cc3)CC2)C[C@@H]1CO,Percent Effect,"30.3 µM, […]",93.76%
Cc1ccc(N2CCC(N3C[C@@H](CN(C)C)[C@@H](CO)C3)CC2)cc1,Percent Effect,"30.3 µM, […]",38.77%
CNC(=O)CN(C)C1CCN(c2ccc(Cl)cc2)CC1,Percent Effect,"30.3 µM, […]",24.19%
OC(COCc1cccs1)Cn1cc(Cl)cn1 (configuration not stated),Percent Effect,"30.3 µM, […]",11.71%
O=C(c1csc2nc(-c3ccc(Cl)cc3)cn12)N1CCCC(CO)C1 (configuration not stated),Percent Effect,"30.3 µM, […]",-3.231%
CCC1CN(C(=O)c2csc3nc(-c4ccc(Cl)cc4)cn23)CCN1 (configuration not stated),Percent Effect,"30.3 µM, […]",94.25%
CC(C)N1CCN(C(=O)c2csc3nc(-c4ccc(Cl)cc4)cn23)CC1,Percent Effect,"30.3 µM, […]",11.51%
CN(CC1CCOCC1)C(=O)NCCCN1CCCCC1,Percent Effect,"30.3 µM, […]",19.46%
O=C(c1ccncc1)N1CCC(c2nc(O)cc(-c3cccnc3)n2)C1 (configuration not stated),Percent Effect,"30 µM, 30.03 µM",-2.25%
CN(C)CC1(O)CCN(C(=O)Cc2ccc(Cl)c(Cl)c2)C1 (configuration not stated),Percent Effect,"30.3 µM, […]",1.329%
Cc1cc2occ(CC(=O)N3CCC(O)(CN(C)C)C3)c2cc1Cl (configuration not stated),Percent Effect,"30.3 µM, […]",50.58%
Cc1cc2occ(CC(=O)N3CCC4(CCCN(C)C4=O)C3)c2cc1Cl (configuration not stated),Percent Effect,"30.3 µM, […]",10.63%
O=C(O)[C@@H]1CCN(C(=O)Cc2ccccn2)[C@@H]1c1ccc(F)cc1,Percent Effect,"30.3 µM, […]",8.228%
CCO[C@H]1C[C@@H](O)C12CCN(C(=O)CC(F)(F)F)CC2,Percent Effect,"30.3 µM, […]",-0.6132%
Cl.NCC1CCC(c2c(C(=O)NCCO)sc3ccccc23)CC1 (configuration not stated),Percent Effect,"30.3 µM, […]",15.08%
CN(C)CCNC(=O)c1sc2ccccc2c1C1CCC(CN)CC1.Cl (configuration not stated),Percent Effect,"30.3 µM, […]",63.37%
COCCNC(=O)c1sc2ccccc2c1C1CCC(CN)CC1.Cl (configuration not stated),Percent Effect,"30.3 µM, […]",18.8%
COCc1cccc(NS(=O)(=O)c2cc(C(=O)O)cs2)c1,Percent Effect,"30 µM, 30.03 µM",36.6%
CCNc1ncc2c(n1)CN(c1ccc(OC(F)(F)F)cc1)C2=O,Percent Effect,"30.3 µM, […]",23.96%
OC1(CNCc2ccc(F)c(C(F)(F)F)c2)CCOC1 (configuration not stated),Percent Effect,"30.3 µM, […]",25.18%
CN1CCC(O)(CNCc2ccc(F)c(C(F)(F)F)c2)CC1,Percent Effect,"30.3 µM, […]",85.74%
OC1(CNCc2ccc(F)c(C(F)(F)F)c2)CCSCC1,Percent Effect,"30.3 µM, […]",40.38%
CC(C)N1CCN(c2ccc3ccc(C(=O)NC4CCCC4)cn23)CC1.O=C(O)C(F)(F)F,Percent Effect,"30.3 µM, […]",37.85%
N#Cc1cc(F)c(NCCCOCC2CCOC2)c(F)c1 (configuration not stated),Percent Effect,"30.3 µM, […]",29.08%
